Experimental data from PubChem BioAssay AID1159580 (chemical genetic matrix, 2015).
Among all 5,500 compounds or so, about 2,000 (36%) were called active. Roughly 18% stayed inconclusive and do not appear here. No stated cut-off is given here; in the data, active means normalized growth mostly below about 0.91 (no sharp cut-off); inconclusive means no clear call, values can overlap the other calls; inactive means mostly above about 0.92. The list shows a part of the results.

Assay: chemical genetic growth profiling, strain panel (AID 1159580);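 further: tested at 20 µM; growth read once vehicle control cultures reached saturation at 30 °C; 1 = growth at the plate median or of vehicle wells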
Conditions: S. cerevisiae deletion strains, growth OD

Measured: normalized growth

Cc1[nH]c(=O)c(C#N)cc1-c1ccncc1
inactive: locus YAL013W, strain DEP1, stronger effect = lower value 1.02 | locus YAL040C, strain CLN3, stronger effect = lower value 1 | locus YCL061C, strain MRC1 (second series), stronger effect = lower value 1.01 | locus YDR363W, strain ESC2, stronger effect = lower value 1.04 | locus YER002W, strain NOP16, stronger effect = lower value 0.997 | locus YGR078C, strain PAC10, stronger effect = lower value 1.01 | locus YMR263W, strain SAP30, stronger effect = lower value 1.01 | locus YMR307W, strain GAS1, stronger effect = lower value 1.01 | locus YNL153C, strain GIM3, stronger effect = lower value 1.01 | locus YNL175C, strain NOP13, stronger effect = lower value 1.01 | locus YNL197C, strain WHI3, stronger effect = lower value 1.01 | locus YNL224C, strain SQS1, stronger effect = lower value 1.01 | locus YNL322C, strain KRE1, stronger effect = lower value 1.01 | locus YOR083W, strain WHI5 (second series), stronger effect = lower value 1.01 | locus YPL241C, strain CIN2, stronger effect = lower value 0.998
